Out of some 350,000 compounds screened, about 7,000 (2%) were called active. This is one part of a sample in which actives are shown more often than they occur. A number with no mark means an inactive call. No stated cut-off is given here; in the data, active means activation above about 40%; inconclusive means no clear call, values can overlap the other calls; inactive means below that.

The nature of the assay: Bmi1 luciferase reporter increase in mESCs, primary screen, esBAF inhibitor project, mouse ES cells, Bmi1 luciferase knock-in, single point (AID 602393).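 Further: 0% = median of the plate's neutral control wells and 100% = double that signal; a rise in the Bmi1 reporter signal indicates esBAF inhibition.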 To be noted: 24 h, at 12.5 µM, stronger effect = higher value, 100% = twice the neutral-well signal.
As for `CCCNC(=O)N1[C@H](CO)[C@H]2c3ccccc3N(C(=O)Nc3cccc(Cl)c3)C[C@H]21`, the reporter increase was -0.3%. Under `COc1cccc(-c2ccc3n(c2=O)C[C@H]2[C@H](CO)[C@@H](C(=O)NC4CCCC4)[C@@H]3N2C)c1` stands 3.16%; under `CCOC(=O)c1c(C)[nH]c(C(=O)OCC(=O)c2ccc(OC)cc2OC)c1C`, 6.18%; under `Fc1ccc2cnc(-c3ccccc3)cc2c1`, 58.8% (active). In the case of `C[C@@H]1CN([C@@H](C)CO)C(=O)Cc2cc(NC(=O)Nc3ccc(F)cc3)ccc2O[C@@H]1CN(C)C(=O)NC1CCCCC1` it was 1.74%; in that of `C[C@@H](NC(=O)C[C@H]1C[C@H]2c3cc(NC(=O)Nc4ccccc4F)ccc3O[C@H]2[C@@H](CO)O1)c1ccccc1`, 2.95%. With `C[C@@H]1CCCCO[C@H](CN(C)C)[C@H](C)CN([C@@H](C)CO)C(=O)c2cc(NS(=O)(=O)c3ccccc3)ccc2O1`, the reporter increase was -0.305%. Under `Cc1ccc(S(=O)(=O)N[C@H]2CC[C@H](CC(=O)NCc3ccccc3F)O[C@@H]2CO)cc1` stands -2.95%; under `COc1ccc(CNC(=O)c2ccc(Br)s2)cc1OC`, -1.1%. In the case of `CC(C)NC(=O)COCc1cc(-c2ccc3c(c2)OCO3)on1` it was 16.1%; in that of `Cc1ccc(C)c(N2CCN(C(=O)CCc3nc4ccccc4[nH]3)CC2)c1`, 10.7%; in that of `O=C(/C=C/c1ccc(Cl)cc1Cl)NCc1ccco1`, 44.2% (active). In the case of `C[C@H](NC(=O)C[C@@H]1C[C@@H]2c3cc(NC(=O)Nc4ccc(C(F)(F)F)cc4)ccc3O[C@@H]2[C@H](CO)O1)c1ccccc1`, the reporter increase is -3.56%.

As to `COc1ccc(Nc2cc(Sc3ccc(OC)cc3)ncn2)cc1`, the reporter increase is 13.3%. In the case of `O=C(Nc1ccc(Cl)cc1)N1C[C@@H]2[C@H](c3ccccc31)[C@@H](CO)N2C(=O)c1cccnc1` it was 13.8%; in that of `COc1ccccc1N1CCN(/N=C\C(Br)=C\c2ccccc2)CC1`, 24.6%; in that of `COc1ccc(-n2nc(C(=O)NCC(=O)N3CCN(c4ccccc4OC)CC3)c3ccccc3c2=O)c(OC)c1`, 30.3%. Consider `CS(=O)(=O)Nc1ccc2c(c1)[C@H]1C[C@H](CC(=O)NCc3ccc(Oc4ccccc4)cc3)O[C@H](CO)[C@H]1O2`, for which the reporter increase is 7.43%.

As for `CSc1ccccc1OCc1cc(C(=O)N2C[C@H]3CC[C@H]2C3)no1`, the reporter increase was 87.7% (active). Regarding `CCCC#Cc1ccc([C@H]2[C@@H](CO)N3CCCCN(S(=O)(=O)Cc4ccccc4)C[C@H]23)cc1`, the reporter increase was -7.51%. In the case of `Cc1cccc(C)c1NC(=O)COC(=O)c1ccccc1O` it was 0.59%; in that of `Cc1cc(C)nc(NC(=O)Nc2ccccc2C(F)(F)F)n1`, -6.57%; in that of `CC(=O)N1CCN(CC(=O)Nc2ccc(C)c(F)c2)CC1`, -6.19%. Under `COCC#Cc1cnc2c(c1)C(=O)N([C@H](C)CO)C[C@H](C)[C@H](CN(C)C(=O)Nc1cc(F)ccc1F)O2` stands -0.321%; under `O=C(NCC[C@@H]1CC[C@@H](NC(=O)C2CCCC2)[C@H](CO)O1)c1cnccn1`, -3.83%; under `CCCOC1CCCN(C(=O)c2cc(COc3cncc(Cl)c3)on2)C1` (stereo unspecified), 66.1% (active). In the case of `CC(C)Cc1nnc(NC(=O)CCNC(=O)c2ccccc2Cl)s1` it was -1.82%.

Turning to `C[C@@H](NC(=O)C[C@H]1CC[C@H](NS(=O)(=O)c2cccc(F)c2)[C@H](CO)O1)c1ccccc1`, the reporter increase was -2.73%. Consider `Cc1cccc(N=Nc2c(O)[nH]c3ccc(F)cc23)c1`, for which the reporter increase was 72.6% (active). As for `CN(C)CC(=O)Nc1ccc2c(c1)[C@H]1C[C@H](CC(=O)NCc3ccc4c(c3)OCO4)O[C@@H](CO)[C@H]1O2`, the reporter increase is 2.82%. `O=C(NCc1ccco1)c1sc2cccc(F)c2c1Cl`: the reporter increase was 44% (active). In the case of `O=C(C[C@H]1C=C[C@H](NS(=O)(=O)c2ccc(F)cc2)[C@H](CO)O1)NCc1ccncn1` it was 0.952%; in that of `CCN1[C@@H]2Cn3c(ccc(-c4cccnc4)c3=O)[C@H]1[C@@H](C(=O)NC1CCCCC1)[C@@H]2CO`, -4.32%. Under `CN1C(=O)c2cc(NC(=O)C3CCCCC3)ccc2OC[C@H]2O[C@@H](CC(=O)NC3CCCC3)CC[C@@H]21` stands 0.376%; under `C[C@@H](O)C#Cc1ccc2c(c1)O[C@@H](CN(C)C)[C@@H](C)CN([C@@H](C)CO)S2(=O)=O`, -2.61%; under `CCOc1ccc2cc(C#N)c(SCC(=O)OC)nc2c1`, 66.4% (active). Under `CCNC(=O)[C@@H]1[C@@H](CO)[C@@H]2Cn3c(ccc(C4=CCCC4)c3=O)[C@H]1N2Cc1ccccc1` stands -1.26%; under `O=C(Nc1ccc(OCCO)cc1)c1csc([C@H]2C[C@H](O)[C@@H](CO)O2)n1`, 0.832%. Take `COc1ccc(/C(N)=N/OC(=O)CCCc2ccccc2)cc1`: the reporter increase was 22.2%. Under `COc1ccccc1NC(=O)Nc1nc(CC(=O)Nc2ccccc2F)cs1` stands 1.14%; under `Cc1nonc1NC(=O)CSc1nc2ccccc2cc1C#N`, 36.1%; under `COc1ccc(NC(=O)Nc2ccc3c(c2)C(=O)N([C@H](C)CO)C[C@H](C)[C@@H](CN(C)Cc2ccccc2)OCCCC[C@H](C)O3)cc1`, 3.05%.

`CC(C)NC(=O)Nc1ccc2c(c1)C(=O)N([C@@H](C)CO)C[C@H](C)[C@@H](CN(C)S(C)(=O)=O)O2`: the reporter increase is -2.99%. In the case of `CCCc1nc(-c2cc3cc(C)ccc3[nH]c2=O)no1` it was -1.25%; in that of `CO[C@@H]1CN(C)C(=O)c2cc(NC(=O)C3CCCCC3)ccc2OC[C@@H](C)N(C(=O)Nc2ccc(C(F)(F)F)cc2)C[C@H]1C`, 9.31%.

`O=[N+]([O-])c1cc2ccccc2nc1-c1ccccc1`: the reporter increase is -3.44%. In the case of `COC(=O)CSc1nc(C)c2ccc(OC)cc2n1` it was -3.51%; in that of `CN(C)CC(=O)Nc1ccc2c(c1)[C@@H]1C[C@H](CC(=O)NCC3CC3)O[C@@H](CO)[C@@H]1O2`, 5.49%; in that of `CCCN(C)C[C@@H]1Oc2cc(-c3ccc(C)cc3)ccc2S(=O)(=O)N([C@@H](C)CO)C[C@H]1C`, -1.82%.

With `COc1ccc(Cc2nc3ccc(C(=O)NCC4CCOCC4)cc3o2)cc1OC`, the reporter increase is 21%.

For `NS(=O)(=O)c1ccc(Nc2nc(-c3ccccc3)cs2)cc1`, the reporter increase was 47.4% (active). Take `C[C@@H]1CN([C@H](C)CO)C(=O)c2cc(-c3ccc(F)cc3)cnc2O[C@@H]1CN(C)C(=O)C1CCC1`: the reporter increase was -5.57%. Under `C/C=C/c1ccc([C@@H]2[C@@H](CN(C)C(C)=O)N(C(=O)C3CC3)[C@H]2CO)cc1` stands -1.72%; under `CCC(=O)N1C[C@@H](C)[C@H](OC)CN(C)C(=O)c2cc(NC(=O)c3cc(C)on3)ccc2OC[C@@H]1C`, 6.47%; under `Cc1cccc2nc(CNc3ccc(F)cc3)cn12`, 56.3% (active). In the case of `C[C@@H]1CN([C@H](C)CO)C(=O)c2cc(NS(=O)(=O)c3ccc(Cl)cc3)ccc2O[C@@H]1CN(C)CC1CCCCC1` it was 5.96%; in that of `O=C(Cn1c(NCCO)nc2ccccc21)c1ccc(Cl)cc1Cl`, -0.748%. For the compound `CNC[C@H]1Oc2cc(-c3ccc(C(=O)N(C)C)cc3)ccc2S(=O)(=O)N([C@@H](C)CO)C[C@@H]1C`, the reporter increase is 0.467%. Under `C[C@H](CO)N1C[C@H](C)[C@H](CN(C)CC2CC2)OCCCC[C@H](C)Oc2ccc(NC(=O)c3ccncc3)cc2C1=O` stands -1.67%; under `COC(=O)c1ccc(CNC(=O)c2ccc3oc(C(C)C)nc3c2)cc1`, 49% (active); under `CO[C@H]1CN(C)C(=O)c2cc(NS(=O)(=O)c3ccccc3C)ccc2OC[C@@H](C)NC[C@@H]1C`, 1.69%. Under `CO[C@H]1CN(C)C(=O)c2ccc(NC(=O)C3CCCC3)cc2OC[C@@H](C)NC[C@@H]1C` stands 0.309%; under `COc1ccc2oc(N)c(C=O)c(=O)c2c1`, -2.61%. Under `COC(=O)COc1cccc2c(=O)n(CC(=O)NCCc3ccc(OC)c(OC)c3)ccc12` stands 8.15%.

Take `CCC(C(=O)OC)n1cnc2c(oc3ccccc32)c1=O` (stereo unspecified): the reporter increase was 2.51%.

Regarding `CCCCSc1nnc(-c2ccc(C)cc2)o1`, the reporter increase is 17.9%. In the case of `O=C(N/N=C/c1c[nH]c2ccccc12)c1ccccc1O` it was 51.9% (active); in that of `Cn1c(NN)nc2sc3c(c2c1=O)CCC3`, -3.52%; in that of `Cc1ccc(-n2c(SCC(=O)N3CCC(C(=O)O)CC3)nc3ccccc3c2=O)cc1C`, 42% (active). In the case of `CCNC(=O)C[C@@H]1CC[C@H]2[C@@H](COc3ccc(NC(=O)c4ccccc4Cl)cc3C(=O)N2C)O1` it was 2.25%. Turning to `CN(C)C(=O)CCc1ccc2c3c([nH]c2c1)[C@]1(C)[C@@H](C(=O)N2CCCCC2)C[C@H](CC(=O)NCCC2=CCCCC2)C(=O)N1CC3`, the reporter increase is 8%. In the case of `COc1ccc([C@H]2CC(=O)C=C(/C=C/c3ccccc3)C2)cc1` it was 70.2% (active); in that of `CCCNC(=O)N(C)C[C@H]1Oc2cc(C#C[C@@H](C)O)ccc2S(=O)(=O)N([C@H](C)CO)C[C@H]1C`, -0.613%; in that of `C[C@H](CO)N1C[C@H](C)[C@@H](CN(C)C(=O)Nc2ccc3c(c2)OCO3)Oc2ccc(NS(=O)(=O)c3ccc(Cl)cc3)cc2CC1=O`, -3.55%.

For the compound `C[C@H](CO)N1C[C@H](C)[C@H](CN(C)C(=O)c2cnccn2)Oc2cc(C3=CCCC3)ccc2S1(=O)=O`, the reporter increase was 4.52%. In the case of `CCS(=O)(=O)c1ccc(-c2cccc(NC(=O)c3ccc(Br)o3)c2)nn1` it was -4.52%.
